# Results published in PubChem BioAssay (NCI).
# Compounds without any hit were thinned out: in the full panel of roughly 79,000, 15% have a hit. Unmarked numbers belong to inactive results. Activity calls are given as the source filed them. Cut-off read from the data, not from the text of the source: active = growth inhibition above about 70%; inactive = the rest.
# Experiments:
# [1] = NCI Yeast Anticancer Drug Screen. Data for the mec2-1 strain (AID 157); settings: S. cerevisiae mec2-1 strain, active compounds read high
# Procedure, shortened: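 Using mec2-1 yeast: add compound, measure growth, express inhibition versus vehicle-treated cultures.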
# [2] = NCI Yeast Anticancer Drug Screen. Data for the rad14 strain (AID 159);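 note: 0% = growth of vehicle-treated control cultures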; settings: S. cerevisiae rad14 strain growth inhibition, active compounds read high
# Procedure, shortened: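 Compound-treated yeast with a defined DNA-repair lesion; growth inhibition normalised to vehicle-treated cultures.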
# [3] = NCI Yeast Anticancer Drug Screen. Data for the sgs1 mgt1 strain (AID 161);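 note: 0% = growth of cultures given vehicle only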; settings: S. cerevisiae sgs1 mgt1 strain, active compounds read high
# Procedure, shortened: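 This yeast growth screen uses a strain with defined DNA-repair lesions; compound-treated growth is compared with vehicle-treated growth.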
# [4] = NCI Yeast Anticancer Drug Screen. Data for the CLN2oe strain (AID 163);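 note: 0% = growth of vehicle-only control cultures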; settings: S. cerevisiae CLN2oe strain, active compounds read high
# Procedure, shortened: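 Whole-cell yeast growth assay. A strain engineered for altered cell-cycle control received compound, and inhibition relative to vehicle-treated cultures was recorded.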
# [5] = NCI Yeast Anticancer Drug Screen. Data for the cln2 rad14 strain (AID 165);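 note: 0% = growth equal to vehicle treated cultures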; settings: S. cerevisiae cln2 rad14 strain, active compounds read high
# Procedure, shortened: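 Yeast strain cln2 rad14, bearing defects in cell cycle control and DNA repair, serves as the test system; values reflect growth inhibition compared with vehicle.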
# [6] = NCI Yeast Anticancer Drug Screen. Data for the bub3 strain (AID 167); settings: S. cerevisiae bub3 mutant strain, active compounds read high
# Procedure, shortened: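 Growth of a checkpoint-deficient yeast mutant is measured after compound exposure. Values represent inhibition relative to vehicle.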
# [7] = NCI Yeast Anticancer Drug Screen. Data for the wt2 strain (AID 169);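 note: 0% = growth of vehicle-treated yeast cultures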; settings: S. cerevisiae wt2 strain growth inhibition, active compounds read high
# Procedure, shortened: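 Treated yeast vs. vehicle-treated yeast: growth inhibition determined.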
# [8] = NCI Yeast Anticancer Drug Screen. Data for the mlh1 strain (AID 171);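 note: 0% = growth of vehicle-treated control cultures of the same strain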; settings: S. cerevisiae mlh1 strain growth inhibition, active compounds read high
# Procedure, shortened: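 A yeast strain with a defined genetic lesion serves as the test organism. Cultures receive compound or vehicle, and growth is measured.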
# [9] = NCI Yeast Anticancer Drug Screen. Data for the sgs1 strain (AID 173);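 note: 0% = growth of vehicle-only control cultures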; settings: S. cerevisiae sgs1 mutant, active compounds read high
# Procedure, shortened: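 A genetically defined yeast mutant is incubated with the test compound, and its growth is compared to that of the same strain given vehicle.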
# [10] = NCI Yeast Anticancer Drug Screen. Data for the mlh1 rad18 strain (AID 175); settings: S. cerevisiae mlh1 rad18 strain growth inhibition, active compounds read high
# Procedure, shortened: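 Steps: expose repair-defective yeast to compound; measure growth; express inhibition against vehicle-treated controls.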
# [11] = NCI Yeast Anticancer Drug Screen. Data for the rad18 strain (AID 177); settings: S. cerevisiae rad18 mutant growth inhibition, active compounds read high
# Procedure, shortened: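 Measured value is growth inhibition of a yeast strain bearing a DNA repair alteration, referenced to vehicle-treated cells.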
# [12] = NCI Yeast Anticancer Drug Screen. Data for the rad52 strain (AID 147);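 note: 0% = growth of vehicle-treated control cultures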; settings: S. cerevisiae rad52 mutant growth inhibition, active compounds read high
# Procedure, shortened: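 Here a repair-compromised yeast strain receives each compound; its growth is then quantified and normalised to vehicle-only controls.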
# [13] = NCI Yeast Anticancer Drug Screen. Data for the wt1 strain (AID 149);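 note: 0% = growth of vehicle-treated wt1 cultures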; settings: S. cerevisiae wt1 strain (SPY 50644) growth inhibition, active compounds read high
# Procedure, shortened: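 Readout: yeast growth inhibition, normalised to vehicle controls, in the wt1 strain exposed to test compounds.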
# [14] = NCI Yeast Anticancer Drug Screen. Data for the rad50EPP+ strain (AID 151);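 note: 0% = growth of vehicle-treated control cultures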; settings: S. cerevisiae rad50 mutant strain, active compounds read high
# Procedure, shortened: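 Read-out is yeast growth inhibition relative to vehicle; cells used were the rad50EPP+ strain.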
# [15] = NCI Yeast Anticancer Drug Screen. Data for the mgt1 strain (AID 153); settings: S. cerevisiae mgt1 mutant growth inhibition, active compounds read high
# Procedure, shortened: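 Measured: inhibition of mgt1 yeast growth by compound, normalized to vehicle-treated cultures.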
# [16] = NCI Yeast Anticancer Drug Screen. Data for the rad50 strain (AID 155);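 note: 0% = growth of vehicle-only cultures of the same strain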; settings: S. cerevisiae rad50 strain growth inhibition, active compounds read high
# Procedure, shortened: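 Compounds were tested on a yeast strain with an engineered DNA damage repair alteration; the reported value is growth inhibition normalised to vehicle treatment.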
# [17] = at 5.0 µM (retest, dose inferred, filed as 0.5)
# [18] = at 50.0 µM (retest, dose inferred, filed as 5.0)
structure (smiles),measurement,setting,value
NNc1c(F)c(F)cc(F)c1F,growth inhibition,[1]; [17],-11%
same,growth inhibition,[1]; at 11.0 µM,-38%
same,growth inhibition,[1]; at 33.0 µM,-20%
same,growth inhibition,[1]; [18],6%
same,growth inhibition,[1]; at 50.0 µM,33.1%
same,growth inhibition,[1]; at 100.0 µM,35%
same,growth inhibition,[2]; at 1.2 µM,-25%
same,growth inhibition,[2]; at 3.7 µM,-25%
same,growth inhibition,[2]; at 11.0 µM,-27%
same,growth inhibition,[2]; at 33.0 µM,-21%
same,growth inhibition,[2]; at 100.0 µM,-4%
same,growth inhibition,[3]; [17],0%
same,growth inhibition,[3]; [18],23%
same,growth inhibition,[3]; at 50.0 µM,67.9%
same,growth inhibition,[4]; at 1.2 µM,0%
same,growth inhibition,[4]; at 3.7 µM,-4%
same,growth inhibition,[4]; at 11.0 µM,3%
same,growth inhibition,[4]; at 33.0 µM,18%
same,growth inhibition,[4]; at 100.0 µM,26%
same,growth inhibition,[5]; [17],21%
same,growth inhibition,[5]; [18],42%
same,growth inhibition,[5]; at 50.0 µM,46.9%
same,growth inhibition,[6]; at 1.2 µM,-11%
same,growth inhibition,[6]; at 3.7 µM,-18%
same,growth inhibition,[6]; [17],27%
same,growth inhibition,[6]; at 11.0 µM,-3%
same,growth inhibition,[6]; at 33.0 µM,10%
same,growth inhibition,[6]; [18],70% (active)
same,growth inhibition,[6]; at 50.0 µM,84.6% (active)
same,growth inhibition,[6]; at 100.0 µM,47%
same,growth inhibition,[7]; at 1.2 µM,-27%
same,growth inhibition,[7]; at 3.7 µM,-24%
same,growth inhibition,[7]; at 11.0 µM,-22%
same,growth inhibition,[7]; at 33.0 µM,-20%
same,growth inhibition,[7]; at 100.0 µM,-13%
same,growth inhibition,[8]; at 1.2 µM,-12%
same,growth inhibition,[8]; at 3.7 µM,-7%
same,growth inhibition,[8]; at 11.0 µM,-6%
same,growth inhibition,[8]; at 33.0 µM,5%
same,growth inhibition,[8]; at 100.0 µM,42%
same,growth inhibition,[9]; at 1.2 µM,-3%
same,growth inhibition,[9]; at 3.7 µM,8%
same,growth inhibition,[9]; at 11.0 µM,18%
same,growth inhibition,[9]; at 33.0 µM,32%
same,growth inhibition,[9]; at 100.0 µM,66%
same,growth inhibition,[10]; [17],7%
same,growth inhibition,[10]; [18],36%
same,growth inhibition,[10]; at 50.0 µM,25%
same,growth inhibition,[11]; at 1.2 µM,-9%
same,growth inhibition,[11]; at 3.7 µM,-20%
same,growth inhibition,[11]; at 11.0 µM,-17%
same,growth inhibition,[11]; at 33.0 µM,-20%
same,growth inhibition,[11]; at 100.0 µM,6%
CC1OCC2OC(C)OC(C3C4=C(CC(C)(C)CC4=O)OC4=C3C(=O)CC(C)(C)C4)C2O1 (stereo unspecified),growth inhibition,[12]; at 1.2 µM,0%
same,growth inhibition,[12]; at 3.7 µM,4%
same,growth inhibition,[12]; at 11.0 µM,17%
same,growth inhibition,[12]; at 33.0 µM,38%
same,growth inhibition,[12]; at 100.0 µM,56%
same,growth inhibition,[13]; at 1.2 µM,-2%
same,growth inhibition,[13]; at 3.7 µM,2%
same,growth inhibition,[13]; at 11.0 µM,6%
same,growth inhibition,[13]; at 33.0 µM,24%
same,growth inhibition,[13]; at 100.0 µM,45%
same,growth inhibition,[14]; at 1.2 µM,-3%
same,growth inhibition,[14]; at 3.7 µM,-5%
same,growth inhibition,[14]; at 11.0 µM,-4%
same,growth inhibition,[14]; at 33.0 µM,-1%
same,growth inhibition,[14]; at 100.0 µM,1%
same,growth inhibition,[15]; at 1.2 µM,-1%
same,growth inhibition,[15]; at 3.7 µM,2%
same,growth inhibition,[15]; at 11.0 µM,2%
same,growth inhibition,[15]; at 33.0 µM,2%
same,growth inhibition,[15]; at 100.0 µM,21%
same,growth inhibition,[16]; at 1.2 µM,7%
same,growth inhibition,[16]; at 3.7 µM,-32%
same,growth inhibition,[16]; [17],10%
same,growth inhibition,[16]; at 11.0 µM,49%
same,growth inhibition,[16]; at 33.0 µM,61%
same,growth inhibition,[16]; [18],57%
same,growth inhibition,[16]; at 50.0 µM,82.2% (active)
same,growth inhibition,[16]; at 100.0 µM,80% (active)
same,growth inhibition,[1]; at 1.2 µM,0%
same,growth inhibition,[1]; at 3.7 µM,3%
same,growth inhibition,[1]; [17],7%
same,growth inhibition,[1]; at 11.0 µM,12%
same,growth inhibition,[1]; at 33.0 µM,28%
same,growth inhibition,[1]; [18],-18%
same,growth inhibition,[1]; at 50.0 µM,27.4%
same,growth inhibition,[1]; at 100.0 µM,46%
same,growth inhibition,[2]; at 1.2 µM,-1%
same,growth inhibition,[2]; at 3.7 µM,-1%
same,growth inhibition,[2]; at 11.0 µM,5%
same,growth inhibition,[2]; at 33.0 µM,18%
same,growth inhibition,[2]; at 100.0 µM,41%
same,growth inhibition,[3]; [17],5%
same,growth inhibition,[3]; [18],37%
same,growth inhibition,[3]; at 50.0 µM,40.7%
same,growth inhibition,[4]; at 1.2 µM,-2%
same,growth inhibition,[4]; at 3.7 µM,-4%
same,growth inhibition,[4]; at 11.0 µM,-2%
same,growth inhibition,[4]; at 33.0 µM,-2%
same,growth inhibition,[4]; at 100.0 µM,-3%
same,growth inhibition,[5]; [17],5%
same,growth inhibition,[5]; [18],15%
same,growth inhibition,[5]; at 50.0 µM,3.55%
same,growth inhibition,[6]; at 1.2 µM,1%
same,growth inhibition,[6]; at 3.7 µM,2%
same,growth inhibition,[6]; [17],-46%
same,growth inhibition,[6]; at 11.0 µM,7%
same,growth inhibition,[6]; at 33.0 µM,29%
same,growth inhibition,[6]; [18],32%
same,growth inhibition,[6]; at 50.0 µM,57.8%
same,growth inhibition,[6]; at 100.0 µM,66%
same,growth inhibition,[7]; at 1.2 µM,-1%
same,growth inhibition,[7]; at 3.7 µM,9%
same,growth inhibition,[7]; at 11.0 µM,1%
same,growth inhibition,[7]; at 33.0 µM,4%
same,growth inhibition,[7]; at 100.0 µM,23%
same,growth inhibition,[8]; at 1.2 µM,1%
same,growth inhibition,[8]; at 3.7 µM,2%
same,growth inhibition,[8]; at 11.0 µM,4%
same,growth inhibition,[8]; at 33.0 µM,8%
same,growth inhibition,[8]; at 100.0 µM,25%
same,growth inhibition,[9]; at 1.2 µM,-2%
same,growth inhibition,[9]; at 3.7 µM,1%
same,growth inhibition,[9]; at 11.0 µM,9%
same,growth inhibition,[9]; at 33.0 µM,32%
same,growth inhibition,[9]; at 100.0 µM,65%
same,growth inhibition,[10]; [17],9%
same,growth inhibition,[10]; [18],46%
same,growth inhibition,[10]; at 50.0 µM,80.7% (active)
same,growth inhibition,[11]; at 1.2 µM,3%
same,growth inhibition,[11]; at 3.7 µM,18%
same,growth inhibition,[11]; at 11.0 µM,43%
same,growth inhibition,[11]; at 33.0 µM,78% (active)
same,growth inhibition,[11]; at 100.0 µM,91% (active)
